# FLuc modulator: qHTS profiling assay for firefly luciferase inhibitor/activator using purifed enzyme and Km concentrations of substrates (counterscreen for miR-21 project). Luciferin 4-monooxygenase (Photinus pyralis), P08659. purified FLuc, Km substrates, luminescence inhibition. Potency, µM (top dose mostly 57.5 µM), for the others: top-dose activity change, negative = inhibition, hits mostly inhibitors. 360,000 tested, 6.9% active;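 also: plate controls were vehicle for no effect and reference inhibitor for full effect; nearly all actives have a fitted effect of over 55% in size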
# Target sequence (P08659 whole entry, looked up): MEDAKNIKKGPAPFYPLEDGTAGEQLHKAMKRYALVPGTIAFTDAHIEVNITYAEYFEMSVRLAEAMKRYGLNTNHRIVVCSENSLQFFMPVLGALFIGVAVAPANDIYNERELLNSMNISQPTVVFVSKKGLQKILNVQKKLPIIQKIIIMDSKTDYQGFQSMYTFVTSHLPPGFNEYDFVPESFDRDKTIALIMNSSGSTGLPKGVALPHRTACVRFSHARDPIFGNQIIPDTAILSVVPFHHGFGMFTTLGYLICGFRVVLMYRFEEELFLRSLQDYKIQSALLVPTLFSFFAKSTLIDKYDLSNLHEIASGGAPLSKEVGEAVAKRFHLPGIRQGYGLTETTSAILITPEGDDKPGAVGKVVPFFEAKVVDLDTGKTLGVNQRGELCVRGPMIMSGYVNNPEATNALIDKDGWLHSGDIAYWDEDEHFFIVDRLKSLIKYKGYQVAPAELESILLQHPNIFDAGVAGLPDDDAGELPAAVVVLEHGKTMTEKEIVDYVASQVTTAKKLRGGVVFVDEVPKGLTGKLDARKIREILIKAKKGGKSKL
#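 Purified P. pyralis luciferase, 10 nM final, with Km-level 10 uM D-luciferin and 10 uM ATP in 50 mM Tris acetate pH 7.5, 10 mM Mg acetate, 0.01% Tween-20, 0.05% BSA; 6-point qHTS titration about 60 µM downward; luminescence read.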
# ELG1 genotox: qHTS screen for small molecules that induce genotoxicity in human embryonic kidney (HEK293T) cells expressing luciferase-tagged ELG1; HEK293T ELG1-luciferase reporter, luminescence, 16 h; Potency, µM (titrated, usually from 46 µM), without a hit: at the highest dose activity change, positive = activation, most hits filed as activators; 330,000 tested, 1.3% active; also: % of control where 0% means no effect; nearly all actives have a fitted effect of over 60% in size
#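 Step 1: seed 2,000 HEK293T ELG1-luciferase cells per well. Step 2: add compound or DMSO, incubate 16 hr at 37 °C. Step 3: ONE-Glo, 30 min at room temperature, read luminescence.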
# ELG1 DNA repair: qHTS screen for small molecules that inhibit ELG1-dependent DNA repair in human embryonic kidney (HEK293T) cells expressing luciferase-tagged ELG1; HEK293T ELG1-luciferase reporter, luminescence, 16 h; DNA damage induced by 5-fluorouridine; 330,000 tested, 2.3% active; Potency, µM (top dose mostly 46.1 µM), inactives show at the highest dose activity change, negative = inhibition, hits mostly inhibitors; also: % is scaled to controls: 0 for no effect and ±100 for the full control effect; nearly all actives have a fitted effect of over 55% in size
#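 In this reporter screen, reduction of luminescence relative to DMSO vehicle indicated activity. Compounds and 5-fluorouridine were added together to 2,000 cells per well, incubated for 16 hr at 37 °C, then developed with ONE-Glo.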
# NPC1 prom act: qHTS Assay for NPC1 Promoter Activators. AID 485313, 2010. 320,000 tested, 2.4% active. Potency, µM (doses to about 9.22 µM), without a hit: top-dose activation, most hits filed as activators. Huh7 NPC1 promoter luciferase reporter, 24 h; also: % of control where 0% means no effect; nearly all actives have a fitted effect of over 60% in size
#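 Huh7 cells stably carrying NPC1 promoter–luciferase, plated in Opti-MEM with 10% FBS for 2 h, were exposed to compound in DMSO for 24 h at 37 °C; luciferase reagent was added for 10 min and luminescence read.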
# SMN2 splice up: qHTS Assay for Enhancers of SMN2 Splice Variant Expression | HEK293 SMN2-luciferase splicing reporter, luminescence, 30-36 h | 210,000 tested, 2.8% active | Potency, µM (top dose mostly 46.1 µM), without a hit: top-dose activity change, positive = activation, actives largely listed as activators; also: % of control where 0% means no effect; nearly all actives have a fitted effect of over 55% in size
#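 HEK293 cells carry an SMN2 […]–luciferase reporter in which exon 7 inclusion puts luciferase in frame. Cells were plated 10-12 h before compound addition, then incubated 30-36 h at 37C. ONE-Glo luminescence was read; sodium butyrate at 4.5 mM final served as control.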
# Rab9 promoter act: qHTS Assay for Rab9 Promoter Activators; Huh7 Rab9 promoter-luciferase reporter, luminescence, 24 h; Potency, µM (titrated, usually from 9.22 µM), inactives show at the top dose activation, negative = inhibition, actives largely listed as activators; 320,000 tested, 2.8% active; AID 485297, 2010; also: % of control where 0% means no effect; nearly all actives have a fitted effect of over 60% in size
#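 Cell-based reporter: Huh7 stable for Rab9 promoter-driven luciferase, plated in reduced-serum medium with 10% FBS at 1500 cells/well, compound-treated 24 h at 37 °C, luminescence read after 10 min reagent.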
# * hit, by the source's call; ? = inconclusive; nt = no result shown; [ ] = remark or other dose. In the library only some 9.3% were active in any assay of this set; here they are far more common. Calls follow the shape of the dose curve; as a rule, active = well fitted curve in the direction sought with a large enough effect; inconclusive = small, poorly fitted or top-dose-only effect, or another doubt; inactive = no such curve, though single readings can be large; an effect the other way counts as inactive or inconclusive. Potency is read from the fitted curve at half-maximal effect.
SMILES,FLuc modulator,ELG1 genotox,ELG1 DNA repair,NPC1 prom act,SMN2 splice up,Rab9 promoter act
O=C(COc1cc(Cl)c(Cl)cc1Cl)NC(=O)Nc1ccc2c(c1)OCCO2,21.3µM*,?,?,?,17.8µM*,?
COc1ccc(CN(C)S(=O)(=O)c2nnc(NC(=O)c3cccc(F)c3)s2)cc1OC,1.5%,-1.2%[9.26 µM],0.0%,-2.6%,nt,-3.0%
COc1ccc(NC(=O)Cc2nnc(SCC(=O)Nc3nccs3)n2C)cc1,15.1µM*,2.3%,-0.9%,6.8%,nt,4.0%
COc1ccccc1NC(=O)c1ccc2c(c1)OCO2,15.1µM*,10.3µM*,?,2.51µM*,nt,3.98µM*
CC(Sc1nc(-c2ccccc2)c(C#N)c(=O)[nH]1)C(=O)Nc1ccc(F)cc1 (centres undefined),16.9µM*,nt,nt,nt,nt,nt
CCc1c(C)nc2cc(-c3ccc(OC)c(OC)c3)nn2c1NCC1CC1,?,-19.7%,14.6µM*,13.1%,-0.3%,10.2%
Cc1cccc(NC(=O)c2ccc3c(c2)OCCO3)c1,0.757µM*,?,?,0.891µM*,nt,0.631µM*
COc1ccc(-c2nn3c(=O)c(C)nnc3s2)cc1,?,6.2%,?,-5.0%,nt,0.7%
O=C(NN=C1CCCCCC1)C(=O)Nc1cccc(Br)c1,6.01µM*,17.2%,?,18.0%,-1.9%[1.84 µM],22.6%
Cc1ccc(-c2csc3ncnc(N4CCN(c5ccccc5O)CC4)c23)cc1,1.1%,-15.4%,5.8µM*,-7.6%,nt,0.9%
Cc1ccc(C)c(N2CCN(C(=O)C3CCN(c4nnc(N5CCCC5=O)s4)CC3)CC2)c1,-8.9%,-12.0%,14.6µM*,-5.4%,-47.7%,-10.1%
Cc1ccccc1S(=O)(=O)c1cc(C#N)c(=O)[nH]c1N,?,-0.5%,11.5%,-3.3%,8.8%,6.5%
O=C(N/N=C/c1cccc2ccccc12)c1ccccc1Cl,7.57µM*,5.9%,27.6%,-2.3%,nt,2.7%
COCc1cc(C)nc(OCC(=O)N/N=C/c2ccc(-c3cccc([N+](=O)[O-])c3)o2)c1C#N,-2.6%,1.3%,-4.3%,-4.1%,-1.6%,-1.2%
COc1cc(NC(=O)c2ccc3c(c2)OCCO3)ccc1NC(=O)c1ccco1,3.38µM*,0.6%,-0.2%,22.4%,nt,29.4%
CN1N=C2c3ccccc3CCC2C1c1ccc(Cl)cc1 (centres undefined),10.7µM*,?,?,?,nt,?
O=C(Nc1cccc(NC(=O)c2ccco2)c1)c1ccc2c(c1)OCCO2,9.53µM*,-0.4%,12.5%,3.6%,19.8%,13.1%
COc1cccc2[nH]c(-c3ccccn3)nc12,nt,nt,nt,nt,3.98µM*,nt
Cc1ccc(-c2nnc(Nc3ccc(O)cc3)c3ccccc23)cc1S(=O)(=O)N1CCN(C)CC1,-2.7%,nt,nt,nt,-7.7%,nt
O=C(Nc1nnc(C(F)(F)F)s1)c1cccnc1,12µM*,12.4%,?,?,11.2µM*,4.47µM*
Cc1ccc(Nc2ccc(N3CCN(C(=O)c4ccc([N+](=O)[O-])cc4Cl)CC3)nn2)cc1,-10.6%,nt,nt,nt,nt,nt
O=C(Nc1ccn(Cc2ccccc2)n1)c1ccc2c(c1)OCO2,5.36µM*,18.9%,?,?,?,2.82µM*
Cc1ccc(CC(NC(=O)c2ccccc2)C(=O)NC(C)C(=O)O)cc1 (centres undefined),6.8%,-5.7%,-2.6%,-2.5%,1.3%,1.6%
CCOC(=O)C1CCCN(Cc2cc(=O)oc3cc(C)ccc23)C1 (centres undefined),?,7.2%,?,12.4%,nt,?
Cc1ccc(CNC(=O)Cn2c(=O)n(Cc3ccccc3)c(=O)c3c2c2cc(C)ccc2n3C)cc1,-1.4%,nt,nt,nt,nt,nt
SMILES,FLuc modulator,ELG1 genotox,ELG1 DNA repair,NPC1 prom act,SMN2 splice up,Rab9 promoter act
COc1ccc(OC)c(NC(=O)c2nnn(CCc3ccccc3)c2N)c1,4.2%,?,?,-1.2%,0.7%,-5.8%
O=C(O)C1CCC(CNS(=O)(=O)c2ccc(Cl)cc2)CC1 (centres undefined),0.7%,-0.6%,12.0%,1.4%,nt,-3.9%
Cc1ccc(NC(=O)CSc2ccccc2NC(=O)c2ccccc2Cl)cc1Cl,-17.6%,-10.9%,23.1µM*,-4.0%,-16.0%,-2.2%
COc1ccc(OC)c(-c2noc(N3CCN(c4cccc(C(F)(F)F)c4)CC3)n2)c1,0.0%,nt,nt,nt,nt,nt
N/C(=N\OC(=O)C1CCCCC1)c1ccncc1,?,9.8%,?,2.5%,nt,-3.4%
O=C(Nc1cccnc1)c1cc(-c2ccc(Br)cc2)nc2ccccc12,16.9µM*,0.0%,?,-0.1%,nt,0.1%
Cc1c(C(=O)NCCN(C)C)oc2ccc(S(=O)(=O)N3CCC4(CC3)OCCO4)cc12,0.2%,5.5%,15.1%,0.2%,nt,-3.1%
O=C(C1CCN(c2nnc(N3CCCC3=O)s2)CC1)N1CCN(c2cccc(C(F)(F)F)c2)CC1,-1.6%,-5.4%[9.26 µM],?,-4.6%,nt,-18.1%
CN(C)CCCNC(=S)N(CCN(C)C)Cc1cc2cc3c(cc2[nH]c1=O)OCCO3,3.8%,-1.6%,-16.7%,0.8%,nt,6.6%
Cc1cccc(-n2c3nc(=O)n(C)c(=O)c-3cc3ccc(Cl)cc32)c1C,-6.1%,nt,nt,nt,-7.2%,nt
Clc1cccc(-c2cc3nc4c(c(N5CCOCC5)n3n2)CCCC4)c1,?,-1.8%,?,6.8%,17.4%,9.8%
Cn1c(=O)cc(SCC(=O)NCCCN2CCN(c3ccccc3F)CC2)c2ccccc21,-0.7%,1.3%,15.8%,8.0%,nt,-12.7%
COc1cccc(C(=O)Nc2cccc(NC(C)=O)c2)c1,?,3.2%,?,-4.8%,-1.4%,-1.4%
O=C(NNC(=O)c1cc(-c2ccc(Cl)cc2Cl)nc2ccccc12)Nc1ccccc1,6.75µM*,3.0%,?,-5.6%,-2.4%,-4.3%
CC(=O)Nc1ccccc1C(=O)C(=O)Nc1cccc(Br)c1,-3.7%,5.6%,?,?,29.4%,2.51µM*
COc1ccc(-c2csc(=Nc3ccccc3)n2CCO)cc1,16.9µM*,?,?,21.4%,-71.4%,-4.8%
O=C1/C(=C/c2ccccc2)Oc2cc(OC(=O)N3CCOCC3)ccc21,13.5µM*,9.3%,?,?,?,20.4%
CCc1ccc2oc(-c3cc(N=Cc4cccc(OC)c4O)ccc3O)nc2c1,0.426µM*,?,?,4.47µM*,14.1µM*,3.98µM*
